Among the data in PMC7862700, “An all-to-all approach to the identification of sequence-specific readers for epigenetic DNA modifications on cytosine” are binding signal values, retold here.

Holding throughout (experiment): DAPPL (digital affinity profiling via proximity ligation, sequencing); 10 mM Tris-HCl pH 7.5, 50 mM NaCl, 1 mM DTT, 4% glycerol, room temperature, 30 min; GST-TFs on glutathione beads, 16-mer random dsDNA library, 0.1% formaldehyde crosslink after washing; high values mean tight binding
What all share (conditions): protein: recombinant; tags: N-terminal GST; dsDNA, one strand shown

The target in one experiment is T1, FLI1 (Homo sapiens, UniProt Q01543 1-452).
T1 sequence: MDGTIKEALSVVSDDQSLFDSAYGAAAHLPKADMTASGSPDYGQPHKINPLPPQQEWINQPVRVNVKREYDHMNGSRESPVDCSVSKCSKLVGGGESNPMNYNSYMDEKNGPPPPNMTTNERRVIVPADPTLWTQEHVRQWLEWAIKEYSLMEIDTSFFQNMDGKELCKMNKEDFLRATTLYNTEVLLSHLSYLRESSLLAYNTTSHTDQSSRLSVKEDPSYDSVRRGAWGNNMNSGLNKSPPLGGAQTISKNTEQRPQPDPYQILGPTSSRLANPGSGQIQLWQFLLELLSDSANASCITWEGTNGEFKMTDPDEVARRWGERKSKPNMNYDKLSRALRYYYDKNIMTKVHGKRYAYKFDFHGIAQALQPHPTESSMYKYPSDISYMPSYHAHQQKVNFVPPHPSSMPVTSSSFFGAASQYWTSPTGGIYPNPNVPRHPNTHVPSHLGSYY
Put shortly: (§1)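 Each value of binding signal is a hexamer's read frequency for a factor divided by the same hexamer's frequency in the tag-only sample. Barcoded, bead-captured GST fusions of human transcription factors made in yeast were pooled with that sample and incubated with 200 nmole of a random double-stranded 16-mer DNA library in Tris/NaCl/DTT/glycerol buffer at room temperature for 30 min. Washing, 0.1% formaldehyde crosslinking, proximity ligation, PCR and Illumina NextSeq500 sequencing followed.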

The target of a further experiment is T2, ELK1 (Homo sapiens, UniProt P19419 1-428).
T2 sequence: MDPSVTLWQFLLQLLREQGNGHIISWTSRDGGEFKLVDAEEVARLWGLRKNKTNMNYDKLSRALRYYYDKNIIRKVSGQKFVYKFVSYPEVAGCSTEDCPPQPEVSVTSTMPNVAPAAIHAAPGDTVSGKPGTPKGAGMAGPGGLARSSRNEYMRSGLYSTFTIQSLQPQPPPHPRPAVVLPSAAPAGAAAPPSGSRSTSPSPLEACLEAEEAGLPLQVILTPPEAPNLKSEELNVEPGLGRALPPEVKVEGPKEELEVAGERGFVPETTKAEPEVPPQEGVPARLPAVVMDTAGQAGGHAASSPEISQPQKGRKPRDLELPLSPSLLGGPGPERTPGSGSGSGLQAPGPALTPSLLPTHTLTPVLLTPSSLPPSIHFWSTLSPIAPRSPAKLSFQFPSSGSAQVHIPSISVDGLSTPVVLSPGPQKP
The method in brief:
as §1

A further experiment concerns the target T3, GABPA (Homo sapiens, UniProt Q06546 1-454).
T3 sequence: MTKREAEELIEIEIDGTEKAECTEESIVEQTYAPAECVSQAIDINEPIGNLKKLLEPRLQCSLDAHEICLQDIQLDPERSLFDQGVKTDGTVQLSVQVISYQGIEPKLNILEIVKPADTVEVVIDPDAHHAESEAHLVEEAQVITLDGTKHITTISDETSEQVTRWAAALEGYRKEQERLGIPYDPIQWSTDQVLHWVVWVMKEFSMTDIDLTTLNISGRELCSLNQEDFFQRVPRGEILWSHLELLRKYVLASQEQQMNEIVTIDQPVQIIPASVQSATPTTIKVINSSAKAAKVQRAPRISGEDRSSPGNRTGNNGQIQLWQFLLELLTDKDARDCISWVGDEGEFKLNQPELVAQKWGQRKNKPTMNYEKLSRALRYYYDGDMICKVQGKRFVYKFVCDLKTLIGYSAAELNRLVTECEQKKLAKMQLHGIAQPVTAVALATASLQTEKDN
Put shortly:
as §1

The target in another experiment is T4, ERG (Homo sapiens, UniProt P11308 1-479).
T4 sequence: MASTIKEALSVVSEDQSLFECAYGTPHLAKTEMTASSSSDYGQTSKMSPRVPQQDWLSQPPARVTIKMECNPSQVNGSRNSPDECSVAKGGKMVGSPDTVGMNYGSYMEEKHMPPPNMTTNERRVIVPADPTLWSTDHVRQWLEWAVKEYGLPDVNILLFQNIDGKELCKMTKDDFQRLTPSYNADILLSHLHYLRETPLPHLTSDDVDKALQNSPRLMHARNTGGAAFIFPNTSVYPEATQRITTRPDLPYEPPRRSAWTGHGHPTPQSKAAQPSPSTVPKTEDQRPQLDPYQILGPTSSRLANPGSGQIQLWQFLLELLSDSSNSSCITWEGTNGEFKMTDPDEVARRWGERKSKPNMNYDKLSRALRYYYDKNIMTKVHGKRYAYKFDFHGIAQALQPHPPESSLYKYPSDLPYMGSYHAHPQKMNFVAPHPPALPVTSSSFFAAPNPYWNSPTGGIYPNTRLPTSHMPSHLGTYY
Put shortly: as §1

The target in another experiment is ELF1 (Homo sapiens, UniProt P32519 1-619). The method in brief: as §1
Chain of ELF1 (P32519 whole entry): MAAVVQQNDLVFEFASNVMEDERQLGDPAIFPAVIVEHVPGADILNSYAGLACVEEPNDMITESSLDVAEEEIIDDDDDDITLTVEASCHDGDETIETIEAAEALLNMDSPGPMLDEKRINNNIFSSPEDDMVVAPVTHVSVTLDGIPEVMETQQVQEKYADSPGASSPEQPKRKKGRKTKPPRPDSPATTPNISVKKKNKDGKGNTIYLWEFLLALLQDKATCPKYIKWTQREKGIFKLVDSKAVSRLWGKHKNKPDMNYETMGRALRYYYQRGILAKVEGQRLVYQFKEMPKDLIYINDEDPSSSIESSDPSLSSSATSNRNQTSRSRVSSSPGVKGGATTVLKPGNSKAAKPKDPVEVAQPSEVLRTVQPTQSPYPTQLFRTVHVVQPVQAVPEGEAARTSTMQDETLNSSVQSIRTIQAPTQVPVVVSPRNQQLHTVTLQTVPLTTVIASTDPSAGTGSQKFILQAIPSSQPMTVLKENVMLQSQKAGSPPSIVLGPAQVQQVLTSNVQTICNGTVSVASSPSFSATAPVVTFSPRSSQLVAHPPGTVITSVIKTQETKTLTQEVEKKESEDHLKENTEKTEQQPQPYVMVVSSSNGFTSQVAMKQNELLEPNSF
Another experiment deals with T5, EHF (Homo sapiens, UniProt Q9NZC4 1-300).
T5 sequence: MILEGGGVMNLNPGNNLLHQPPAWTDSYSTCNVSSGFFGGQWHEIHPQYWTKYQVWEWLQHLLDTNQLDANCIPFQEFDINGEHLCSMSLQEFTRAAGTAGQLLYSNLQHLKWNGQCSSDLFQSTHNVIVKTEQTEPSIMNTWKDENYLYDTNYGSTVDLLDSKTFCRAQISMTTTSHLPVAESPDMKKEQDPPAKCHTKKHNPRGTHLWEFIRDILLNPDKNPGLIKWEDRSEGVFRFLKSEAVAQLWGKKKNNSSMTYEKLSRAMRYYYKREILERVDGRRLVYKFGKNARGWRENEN
Put shortly:
as §1

In a further experiment the target is SPI1 (Homo sapiens, UniProt P17947 1-270). The method in brief: as §1
For another experiment, the target named is SPIB (Homo sapiens, UniProt Q01892 1-262). The method in brief: as §1
Chain of SPIB (Q01892 whole entry): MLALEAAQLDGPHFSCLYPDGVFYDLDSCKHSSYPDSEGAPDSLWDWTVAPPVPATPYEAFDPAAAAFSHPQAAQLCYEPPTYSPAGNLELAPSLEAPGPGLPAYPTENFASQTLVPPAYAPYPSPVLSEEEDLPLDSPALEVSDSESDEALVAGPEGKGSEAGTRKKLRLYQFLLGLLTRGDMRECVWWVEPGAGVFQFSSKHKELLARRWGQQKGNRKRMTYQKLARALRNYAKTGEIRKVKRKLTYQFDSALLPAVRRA
The next experiment concerns the target T6, ELK3 (Homo sapiens, UniProt P41970 1-407).
T6 sequence: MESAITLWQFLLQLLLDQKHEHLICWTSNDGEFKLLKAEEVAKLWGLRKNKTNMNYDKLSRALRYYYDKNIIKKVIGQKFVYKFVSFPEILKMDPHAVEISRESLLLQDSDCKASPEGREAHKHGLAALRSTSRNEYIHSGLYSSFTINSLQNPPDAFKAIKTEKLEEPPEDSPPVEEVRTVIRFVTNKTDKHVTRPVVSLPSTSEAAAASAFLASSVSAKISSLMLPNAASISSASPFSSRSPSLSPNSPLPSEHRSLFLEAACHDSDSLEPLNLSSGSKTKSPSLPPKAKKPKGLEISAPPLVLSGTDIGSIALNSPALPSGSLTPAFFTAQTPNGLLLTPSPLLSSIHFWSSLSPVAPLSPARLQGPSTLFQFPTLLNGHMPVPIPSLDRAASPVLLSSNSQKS
Put shortly: as §1

The next experiment has as its target T7, FEV (Homo sapiens, UniProt Q99581 1-238).
T7 sequence: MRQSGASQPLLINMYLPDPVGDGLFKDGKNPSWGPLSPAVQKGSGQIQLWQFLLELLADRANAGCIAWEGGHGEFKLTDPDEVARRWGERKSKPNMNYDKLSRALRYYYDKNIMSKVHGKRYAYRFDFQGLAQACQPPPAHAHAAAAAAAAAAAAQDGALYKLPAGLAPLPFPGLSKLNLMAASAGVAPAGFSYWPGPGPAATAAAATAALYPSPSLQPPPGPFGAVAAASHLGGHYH
The method in brief: as §1

In another experiment the target is ETV5 (Homo sapiens, UniProt P41161 1-510). The method in brief:
as §1

A further experiment has as its target T8, SPIC (Homo sapiens, UniProt Q8N5J4 1-248).
T8 sequence: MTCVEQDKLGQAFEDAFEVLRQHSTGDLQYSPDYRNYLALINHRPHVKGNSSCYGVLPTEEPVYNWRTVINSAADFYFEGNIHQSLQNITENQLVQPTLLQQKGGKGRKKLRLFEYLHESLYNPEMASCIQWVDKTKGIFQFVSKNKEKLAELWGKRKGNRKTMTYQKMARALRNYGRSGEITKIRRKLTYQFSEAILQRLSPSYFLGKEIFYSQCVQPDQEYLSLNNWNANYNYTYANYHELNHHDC
The method in brief: as §1

Another experiment has as its target ELF4 (Homo sapiens, UniProt Q99607 1-663). Put shortly:
as §1

A further experiment concerns the target T9, ELK4 (Homo sapiens, UniProt P28324-2 1-405).
T9 sequence: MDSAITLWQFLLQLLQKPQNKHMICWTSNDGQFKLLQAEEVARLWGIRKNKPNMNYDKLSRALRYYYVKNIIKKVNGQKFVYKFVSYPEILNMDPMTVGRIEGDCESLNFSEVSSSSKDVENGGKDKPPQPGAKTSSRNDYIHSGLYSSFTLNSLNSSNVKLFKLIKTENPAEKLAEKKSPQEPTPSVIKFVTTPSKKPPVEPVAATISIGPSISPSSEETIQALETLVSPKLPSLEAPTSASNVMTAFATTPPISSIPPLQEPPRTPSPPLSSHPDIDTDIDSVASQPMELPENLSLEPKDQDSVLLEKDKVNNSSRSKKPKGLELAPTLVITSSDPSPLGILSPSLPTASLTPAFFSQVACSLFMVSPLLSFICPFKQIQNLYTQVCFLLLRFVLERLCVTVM
Put shortly:
as §1

For another experiment, the target named is T10, ETV2 (Homo sapiens, UniProt O00321 1-342).
T10 sequence: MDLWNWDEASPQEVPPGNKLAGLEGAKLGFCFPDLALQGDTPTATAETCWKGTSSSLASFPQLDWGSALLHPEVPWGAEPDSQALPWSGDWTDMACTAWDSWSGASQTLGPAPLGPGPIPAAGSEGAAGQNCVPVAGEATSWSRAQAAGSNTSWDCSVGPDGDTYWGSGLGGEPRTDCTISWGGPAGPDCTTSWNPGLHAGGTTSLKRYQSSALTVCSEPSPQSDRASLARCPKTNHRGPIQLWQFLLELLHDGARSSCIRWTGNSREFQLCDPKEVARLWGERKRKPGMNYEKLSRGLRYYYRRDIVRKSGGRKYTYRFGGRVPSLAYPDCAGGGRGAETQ
Put shortly: as §1

Another experiment concerns the target T11, ELF3 (Homo sapiens, UniProt P78545 1-371).
T11 sequence: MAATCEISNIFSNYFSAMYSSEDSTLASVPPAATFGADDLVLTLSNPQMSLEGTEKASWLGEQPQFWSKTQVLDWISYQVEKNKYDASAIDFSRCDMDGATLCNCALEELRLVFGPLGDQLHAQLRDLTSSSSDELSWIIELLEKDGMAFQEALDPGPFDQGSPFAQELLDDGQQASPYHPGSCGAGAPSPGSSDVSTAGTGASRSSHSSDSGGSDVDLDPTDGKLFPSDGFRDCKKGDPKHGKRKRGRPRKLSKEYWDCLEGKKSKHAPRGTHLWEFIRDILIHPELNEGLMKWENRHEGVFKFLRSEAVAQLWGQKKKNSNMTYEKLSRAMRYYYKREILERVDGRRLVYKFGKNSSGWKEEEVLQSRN
The method in brief: as §1

The target in the next experiment is CRX (Homo sapiens, UniProt O43186 1-299). The method in brief:
as §1

The target in a further experiment is ETV1 (Homo sapiens, UniProt P50549 1-477). Put shortly: as §1
Chain of ETV1 (P50549 whole entry): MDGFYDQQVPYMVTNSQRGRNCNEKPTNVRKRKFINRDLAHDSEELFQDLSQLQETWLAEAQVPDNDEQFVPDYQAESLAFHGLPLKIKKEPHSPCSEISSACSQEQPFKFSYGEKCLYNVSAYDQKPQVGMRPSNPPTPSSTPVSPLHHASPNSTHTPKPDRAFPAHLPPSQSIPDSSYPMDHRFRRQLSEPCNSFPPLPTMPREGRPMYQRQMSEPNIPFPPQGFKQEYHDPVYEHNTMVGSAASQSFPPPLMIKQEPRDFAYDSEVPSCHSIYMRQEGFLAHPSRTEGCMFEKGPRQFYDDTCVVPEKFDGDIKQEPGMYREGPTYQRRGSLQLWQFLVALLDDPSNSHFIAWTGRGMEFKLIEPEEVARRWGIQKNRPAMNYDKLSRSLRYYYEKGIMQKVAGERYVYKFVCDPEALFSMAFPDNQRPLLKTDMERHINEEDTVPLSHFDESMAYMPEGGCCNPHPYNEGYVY

Chain of CRX (O43186 whole entry): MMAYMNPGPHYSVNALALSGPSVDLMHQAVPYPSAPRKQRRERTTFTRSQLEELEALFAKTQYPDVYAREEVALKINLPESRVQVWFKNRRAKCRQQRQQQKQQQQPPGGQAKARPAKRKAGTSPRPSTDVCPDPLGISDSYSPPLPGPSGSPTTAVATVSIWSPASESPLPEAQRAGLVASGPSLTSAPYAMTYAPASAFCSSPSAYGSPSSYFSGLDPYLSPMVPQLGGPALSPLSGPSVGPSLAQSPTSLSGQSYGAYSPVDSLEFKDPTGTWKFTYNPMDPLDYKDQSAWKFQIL
Chain of ELF4 (Q99607 whole entry): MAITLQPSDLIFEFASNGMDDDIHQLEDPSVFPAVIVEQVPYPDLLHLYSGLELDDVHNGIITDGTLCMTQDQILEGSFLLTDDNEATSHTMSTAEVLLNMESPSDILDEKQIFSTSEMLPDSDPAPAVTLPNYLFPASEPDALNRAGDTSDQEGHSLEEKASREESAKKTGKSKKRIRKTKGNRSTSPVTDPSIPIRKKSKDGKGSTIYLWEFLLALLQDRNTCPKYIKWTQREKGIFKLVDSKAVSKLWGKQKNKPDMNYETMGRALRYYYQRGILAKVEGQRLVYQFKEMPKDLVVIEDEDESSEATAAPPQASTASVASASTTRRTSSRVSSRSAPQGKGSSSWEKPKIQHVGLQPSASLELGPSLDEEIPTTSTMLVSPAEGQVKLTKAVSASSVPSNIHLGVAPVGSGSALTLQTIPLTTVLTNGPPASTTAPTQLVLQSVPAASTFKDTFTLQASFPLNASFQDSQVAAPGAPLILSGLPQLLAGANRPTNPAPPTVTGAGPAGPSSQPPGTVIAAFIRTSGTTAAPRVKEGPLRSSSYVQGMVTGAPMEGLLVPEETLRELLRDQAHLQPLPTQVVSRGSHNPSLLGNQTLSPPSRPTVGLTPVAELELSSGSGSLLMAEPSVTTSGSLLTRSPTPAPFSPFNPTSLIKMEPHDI
Chain of ETV5 (P41161 whole entry): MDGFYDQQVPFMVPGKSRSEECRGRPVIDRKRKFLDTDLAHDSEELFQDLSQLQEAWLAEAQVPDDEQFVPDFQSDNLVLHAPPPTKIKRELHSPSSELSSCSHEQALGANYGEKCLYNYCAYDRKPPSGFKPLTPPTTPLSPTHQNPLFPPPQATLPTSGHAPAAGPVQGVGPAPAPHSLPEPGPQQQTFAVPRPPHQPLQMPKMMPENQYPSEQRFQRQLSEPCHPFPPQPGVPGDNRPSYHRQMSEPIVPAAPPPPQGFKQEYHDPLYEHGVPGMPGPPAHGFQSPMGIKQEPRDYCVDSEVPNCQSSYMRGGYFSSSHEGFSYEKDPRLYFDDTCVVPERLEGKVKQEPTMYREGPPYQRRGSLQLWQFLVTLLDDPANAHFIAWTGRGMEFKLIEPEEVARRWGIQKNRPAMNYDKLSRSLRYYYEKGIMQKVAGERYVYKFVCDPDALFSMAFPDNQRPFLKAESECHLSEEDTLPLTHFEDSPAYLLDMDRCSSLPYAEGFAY

As for AAACGG, the binding signal with FLI1 was 1.17 fold enrichment (6-mer frequency, TF over GST control); in the experiment with ELK1, 1.24 fold enrichment (6-mer frequency, TF over GST control); with GABPA, 1.13 fold enrichment (6-mer frequency, TF over GST control); with ERG it was 1.3 fold enrichment (6-mer frequency, TF over GST control); with ELF1, 1.21 fold enrichment (6-mer frequency, TF over GST control); in the experiment with EHF, 1.26 fold enrichment (6-mer frequency, TF over GST control). In addition, the binding signal with SPI1 was 1.47 fold enrichment (6-mer frequency, TF over GST control); in the experiment with SPIB it was 1.23 fold enrichment (6-mer frequency, TF over GST control); in the experiment with ELK3, 1.22 fold enrichment (6-mer frequency, TF over GST control); in the experiment with FEV, 1.42 fold enrichment (6-mer frequency, TF over GST control); with ETV5, 1.27 fold enrichment (6-mer frequency, TF over GST control); with SPIC, 1.19 fold enrichment (6-mer frequency, TF over GST control). For the same sequence, the binding signal in the experiment with ELF4 was 1.23 fold enrichment (6-mer frequency, TF over GST control); with ELK4, 1.19 fold enrichment (6-mer frequency, TF over GST control); with ETV2, 1.22 fold enrichment (6-mer frequency, TF over GST control); with ELF3, 1.28 fold enrichment (6-mer frequency, TF over GST control); with CRX, 1.01 fold enrichment (6-mer frequency, TF over GST control); with ETV1, 1.27 fold enrichment (6-mer frequency, TF over GST control).
